An excerpt weighted towards active compounds, which were near 8.3% of everything screened.
SW480 rerep – A quantitative high throughput screen for small molecules that induce DNA re-replication in SW480 colon adenocarcinoma cells. SW480 DNA re-replication, Hoechst DNA content imaging, 48 h. Potency, µM (series often up to 46.1 µM), inactives show at the top dose re-replication activation, most hits filed as activators. hit rate 1.8% among 340,000; note: potency is the fitted concentration of half-maximal effect; % of control where 0% means no effect; nearly all actives have a fitted effect of over 55% in size
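SW480 cells exposed to compounds for 48 hr at 37 C, 5% CO2, then Hoechst-stained 40 min. Nuclear DNA content imaged by fluorescence scanning (405 nm excitation, 500-530 nm emission); re-replication scored as increased high-intensity nuclei.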
Gal4-VP16 FLuc – VP16 counterscreen qHTS for inhibitors of ROR gamma transcriptional activity | Drosophila S2 Gal4-VP16 UAS-luciferase, luminescence, 20 h | Potency, µM (highest dose often 53.6 µM), without a hit: top-dose activity, negative = inhibition, actives largely listed as inhibitors | hit rate 3.5% among 310,000 | AID 2546, 2010;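 note: Gal4-VP16 expression switched on by copper sulfate through the metallothionein promoter; potency is the fitted concentration of half-maximal effect; % is set by controls: 0 for no effect and ±100 for the full control effect; nearly all actives have a fitted effect of over 50% in size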
Chronic BCR inh – qHTS Assay to Find Inhibitors of Chronic Active B-Cell Receptor Signaling; ABC-DLBCL IkBa-CBG/CBR reporter, luminescence ratio, 4 h; Potency, µM (highest dose often 46.1 µM), inactives show at the top dose activity change, negative = inhibition, actives largely listed as inhibitors; hit rate 0.05% among 340,000; active = well fitted inhibition curve with a large enough effect in the signal ratio, with a control signal flat, not every such curve was filed as active; inconclusive = small, poorly fitted or top-dose-only effect, or effect the other way, or a change in a side signal; the % refers to the signal ratio;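 note: potency is the fitted concentration of half-maximal effect; plate controls were basal doxycycline-induced cells for no effect and cells given 10 µM MG132 for full effect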
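TMD8 ABC-DLBCL cells carrying doxycycline-inducible green luciferase fused to IkappaBalpha plus unfused red luciferase were exposed to compounds (up to 46 uM) for 4 hrs at 37C. Activity came from the overlap-corrected green/red luminescence ratio.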
MCF10A rereplic – A quantitative high throughput screen for small molecules that induce DNA re-replication in MCF 10a normal breast cells | MCF 10A DNA re-replication, Hoechst nuclear intensity, 48 h | hit rate 2.9% among 350,000 | Potency, µM (highest dose often 46.1 µM), for inactives: top-dose activity, positive = re-replication, actives largely listed as activators | AID 624296, 2012; note: potency is the fitted concentration of half-maximal effect; % of control where 0% means no effect; nearly all actives have a fitted effect of over 50% in size
RORgamma inh – qHTS for inhibitors of ROR gamma transcriptional activity; Nuclear receptor ROR-gamma (Mus musculus), P51450; Drosophila S2 Gal4-RORgamma UAS-luciferase reporter, 20 h; Potency, µM (highest dose often 53.6 µM), without a hit: top-dose activity change, negative = inhibition, usual class: inhibitors; hit rate 5.4% among 310,000; note: potency is the fitted concentration of half-maximal effect; % is set by controls: 0 for no effect and ±100 for the full control effect; nearly all actives have a fitted effect of over 60% in size
Target sequence (P51450 whole entry, looked up, the tested form may be a part): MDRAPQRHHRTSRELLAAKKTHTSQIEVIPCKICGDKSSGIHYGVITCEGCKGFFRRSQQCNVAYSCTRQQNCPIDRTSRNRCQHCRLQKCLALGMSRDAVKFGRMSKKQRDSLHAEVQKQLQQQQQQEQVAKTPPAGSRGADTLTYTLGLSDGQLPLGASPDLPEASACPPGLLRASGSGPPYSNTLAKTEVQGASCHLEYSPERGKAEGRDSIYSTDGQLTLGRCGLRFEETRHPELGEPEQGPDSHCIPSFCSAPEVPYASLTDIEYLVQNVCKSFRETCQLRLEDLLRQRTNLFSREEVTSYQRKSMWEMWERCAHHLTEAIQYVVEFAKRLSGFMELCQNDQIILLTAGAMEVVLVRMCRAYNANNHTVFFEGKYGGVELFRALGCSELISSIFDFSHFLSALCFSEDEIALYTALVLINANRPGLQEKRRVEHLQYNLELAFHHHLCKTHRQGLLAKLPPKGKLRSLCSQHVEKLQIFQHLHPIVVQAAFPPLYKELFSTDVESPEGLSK
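Drosophila Schneider cells stably carrying a metallothionein-driven Gal4 DBD–ROR gamma fusion and a UAS-Photinus luciferase reporter were exposed to compound for 1 hr, then induced with copper sulfate (700 uM final) for 20 hr at ambient temperature before luminescence reading.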
Giardia killer – Small Molecules that selectively kill Giardia lamblia: qHTS; Giardia lamblia trophozoite viability; activity change, % at 7.66 µM, hits read low; hit rate 0.15% among 340,000; in the data active = activity change below about -80%; inconclusive = between about -30% and that limit;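 note: parasites exposed to compound for two days anaerobically before the ATP read; % is set by controls: 0 for no effect and ±100 for the full control effect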
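Luminescent ATP signal served as the viability read-out, measured 15-30 min after adding ATP detection reagent to trophozoites that had been incubated with compounds for 48 hrs at 37 deg C anaerobically at 100 cells/well.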
* = called active by the depositor; ? = inconclusive; . = not tested or not shown; [ ] = remark or other dose. Unless noted, calls come from the whole dose curve; as a rule, active = well fitted curve in the direction sought with a large enough effect; inconclusive = small, poorly fitted or top-dose-only effect, or another doubt; inactive = no such curve, though single readings can be large; an effect the other way counts as inactive or inconclusive.

SMILES	SW480 rerep	Gal4-VP16 FLuc	Chronic BCR inh	MCF10A rereplic	RORgamma inh	Giardia killer
CC(C)=CCCC1(C)C=Cc2c(c(C)cc3c2[nH]c2ccccc23)O1 (centres undefined)	.	-6.6%	.	.	30.4%	.
COc1ccc(NS(=O)(=O)c2ccc(C)c(C(=O)N(C)CC(=O)Nc3cccc(OC)c3)c2)cc1	1.0%	.	2.3%	?	.	-10.4
Cc1sc(NC(=O)/C=C/C(=O)O)c(C(N)=O)c1-c1ccc(C(C)(C)C)cc1	?	-10.0%	?	20.6µM*	?	-10.3
CCOC(=O)C1=C(C)c2ccccc2N(C(=O)OC)C1(C)C(=O)OCC (centres undefined)	44.3%	-9.4%	18.4µM*	?	?	-12.7
CN(C(=O)COC(=O)COc1ccc2c(c1)CCC2)c1c(N)n(Cc2ccccc2)c(=O)[nH]c1=O	-9.7%	.	-3.4%	-6.6%	.	22.1
Cn1cc(CCC(=O)NC2CC(C)(C)Cc3c2cnn3-c2ccc(F)cc2)cn1 (centres undefined)	11.0%	.	-4.8%	?	.	5.7
O=C(Nc1ncc(Cc2ccccc2Cl)s1)c1ccc([N+](=O)[O-])cc1	0.4%	2.82µM*	1.5%	?	2µM*	-27.9
CCOc1ccc(C(=O)Nc2nnc(SCC(=O)NCC3CCCO3)s2)cc1 (centres undefined)	-9.2%	3.55µM*	-0.1%	-3.5%	?	-94.3*
FC(F)(F)c1ccccc1/C=N/n1c(C2CCCCC2)n[nH]c1=S	0.4%	?	0.1%	?	7.94µM*	-7.8
c1ccc(-c2[nH]ncc2-c2ccnc3ccccc23)nc1	.	3.16µM*	.	.	2µM*	.
Cc1ccccc1C1c2[nH]c3ccccc3c2C[C@H]2C(=O)N(c3ccccc3C(=O)NCCN3CCOCC3)C(=O)N12 (some centres undefined)	-3.6%	0.2%	?	?	20.3%	?
O=C(Nc1nc(-c2ccccn2)cs1)c1ccccc1-n1cnnn1	?	-14.3%	?	?	5.01µM*	-9.8
CCOc1ccc2nnnn2n1	0.5%	-1.6%	-4.3%	2.7%	-25.1%	0.5
Cc1cccc(/C=C\c2ccccc2)n1	.	-6.0%	.	.	?	.
Cc1noc(C)c1C(=O)OCC(=O)NCCc1ccccc1	-2.4%	.	-5.0%	-1.8%	.	3.4
CCCCN(C)S(=O)(=O)c1ccc(C(=O)N=c2sc3cc(NC(C)=O)ccc3n2C)cc1	-4.5%	0.7%	-0.4%	-1.8%	0.8%	5.6
O=C1C=C(N2CCCCC2)C2(CCCCC2)O1	-3.7%	10.6%	3.2%	0.8%	-10.4%	-4.2
Nc1nonc1-n1nnc(C(=O)N/N=C/c2ccccc2Cl)c1-c1ccc2c(c1)OCO2	-6.5%	-21.8%	-0.4%	1.4%	18.6%	21.4
CCc1nc2ccc(C(=O)NCc3ccco3)cc2nc1CC	-5.6%	4.6%	?	0.3%	-26.9%	-9.8
O=C1NC(=Nc2ccc(O)cc2)S/C1=C/c1ccco1	2.91µM*	11.2%	?	4.61µM*	-1.1%	3.9
C=CCNC(=O)c1ccc(CN(c2ccc(OCC)cc2)S(=O)(=O)c2ccc(C)cc2)cc1	?	-2.7%	-5.3%	25.9µM*	?	12.0
CCCCn1cnc2c(SCc3ccccc3Cl)nc(N)nc21	?	.	.	16.4µM*	.	-6.2
COCCn1c(C)cc(/C=C(\C#N)C(=O)OC(C)C(=O)Nc2ccc(NC(C)=O)cc2)c1C (centres undefined)	18.4µM*	.	-12.5%	?	.	-15.2
COc1cccc(-n2nc(C(N)=O)c(O)cc2=O)c1	-18.8%	1.6%	-1.4%	2.8%	-0.5%	-4.0
CC(NC(=O)C(=O)N1CCOCC1)C(c1cccs1)N1CCN(c2ccccc2)CC1 (centres undefined)	-0.7%	2.5%	-1.5%	6.0%	-31.5%	28.2
